About 83,000 compounds went through this panel and 20% of them were active in at least one assay; those are over-represented in the sample as a whole.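 Each cell line was grown in a 96-well plate and treated with one concentration of compound for 48 hours. Values below 10 were considered active.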 A number with no mark means an inactive call. Calls of active or inactive are those of the source.
system: CCRF-CEM leukemia; experiment: NCI-60 one-dose screen, 48 h (100 = growth as untreated, 0 = no growth, -100 = all killed); conditions: 10 µM unless noted

Q: How did the growth turn out when `CC(C)(C)c1cc(-c2nc3ccc(N4CCN(CCO)CC4)cc3[nH]2)cc(C(C)(C)C)c1O` was run?
A: 29.5%

Q: For `Clc1ccc(/C=C/c2nc(N3CCOCC3)c3nc(Cl)c(Cl)cc3n2)cc1`, which growth is on record?
A: 106%

Q: Which growth does the source give for `CCOC(=O)/C=C\C(=O)NC(N)=O` here?
A: 93.9%

Q: For `CCC#CC[C@H]1C/C=C2/C(=O)C=C[C@@H]2C/C=C\CCCC(=O)O1`, which growth is on record?
A: 9.12% (active)

Q: For `O=C(Cc1c(F)cccc1Cl)Nc1ccc(S(=O)(=O)Nc2ncccn2)cc1`, which growth is on record?
A: 61.6%

Q: How did the growth turn out when `C=CCc1cc(Cl)cc2c(OC(C)=O)c(C(C)=O)c(-c3ccccc3)nc12` was run?
A: 104%

Q: For `Cc1c(C(=O)NCc2ccccc2)[n+](=O)c2cc(F)ccc2n1[O-]`, which growth is on record?
A: 52.5%

Q: How did the growth turn out when `C=CCOc1cccc(/C=C/C(=O)c2sc(Nc3cccnc3)nc2C)c1` was run?
A: 15.2%

Q: `COc1ccc(C(=O)c2cc(OC)c(OC)c(OC)c2)cc1/C=C/C(=O)c1ccc2c(c1)OCO2` was tested. Which growth did it give?
A: -9.53% (active)

Q: How did the growth turn out when `CCN(CC)S(=O)(=O)c1ccc2[nH]c(=O)cc(C(=O)Nc3ccc(OC)cc3OC)c2c1` was run?
A: 92.6%

Q: How did the growth turn out when `O=C(Nc1cc(C(F)(F)F)cc(C(F)(F)F)c1)Nc1ccc(OCc2nnc(-c3ccc(Cl)cc3)o2)c(F)c1` was run?
A: 6.66% (active)

Q: For `O=C1CCCCN1CCCCC#Cc1ccccc1C#Cc1ccccn1`, which growth is on record?
A: 74%

Q: How did the growth turn out when `COc1ccc2c(c1)C=CC(C#N)N2C(=O)c1ccccc1` (configuration not stated) was run?
A: 15.2%

Q: How did the growth turn out when `CC1(C)OC2COC3(C(=O)O)OC(C)(C)OC3C2O1` (configuration not stated) was run?
A: 128%

Q: How did the growth turn out when `COc1cc(C2C=C(C)N=C3SC(C)=NN32)cc(OC)c1OC` (configuration not stated) was run?
A: 91.8%

Q: `O=C(/C=C/CN1CCOCC1)Nc1cc2c(Nc3cccc(Cl)c3F)ncnc2cc1OCCOC(F)F` was tested. Which growth did it give?
A: 102%

Q: How did the growth turn out when `CCn1cc(C2NC(=O)c3cc(F)ccc3N2)c2cccc(Cl)c21` (configuration not stated) was run?
A: 5.2% (active)

Q: Which growth does the source give for `CN(C)C/C=C/C(=O)Nc1cc2c(Nc3ccc(F)c(Cl)c3F)ncnc2cc1OCCOC(F)F` here?
A: 26.3%

Q: Which growth does the source give for `CC(=O)Nc1ccc2c(c1)/C(=C\C=C/c1ccc([N+](C)(C)C)cc1)c1ccccc1-2` here?
A: 67.3%

Q: With `c1ccc([P+](CCC[P+](c2ccccc2)(c2ccccc2)c2ccccc2)(c2ccccc2)c2ccccc2)cc1` as the compound, how does the growth read?
A: 45.8%

Q: How did the growth turn out when `COc1ccc2c(c1)NC(=O)CN2c1nc(C)nc2ccccc12` was run?
A: 37.2%

Q: Which growth does the source give for `O=C(Nc1ccc(I)cc1)c1cc([N+](=O)[O-])ccc1O` here?
A: 28.4%

Q: `NC(=O)c1c(NC(=O)c2ccc3c(c2)OCO3)sc2c1CCC(=O)C2` was tested. Which growth did it give?
A: -33.3% (active)

Q: With `O=C(CNC(=O)c1cccc2ccccc12)Nc1ccccc1Oc1ccccc1` as the compound, how does the growth read?
A: 18.3%

Q: Which growth does the source give for `COC12CC(=O)C(C(C)=O)=C(O)C1(C)c1c(O)c(C)c(O)c(C(C)=O)c1O2` (configuration not stated) here?
A: 47.2%

Q: With `O=S(=O)(NCCCNc1nccc(-c2c(-c3ccccc3)nc3sccn23)n1)c1ccc(F)cc1` as the compound, how does the growth read?
A: 31.2%

Q: Which growth does the source give for `CCCCOc1nc2c(C)cccc2cc1C1CNC(=O)c2ccccc2N1` (configuration not stated) here?
A: 34.3%

Q: For `C=CCN=C1NC(=O)/C(=C/c2cc(C(C)(C)C)c(O)c(C(C)(C)C)c2)S1`, which growth is on record?
A: 69.4%

Q: How did the growth turn out when `Nc1nc(-c2ccccc2)cs1` was run?
A: 110%

Q: How did the growth turn out when `CC[C@H](C)[C@@H]1NC(=O)[C@H]([C@@H](C)O)NC(=O)C(Cc2ccccc2)NC(=O)[C@@H]2CCCN2C(=O)C(C(C)C)NC(=O)C(Cc2ccccc2)NC(=O)CNC(=O)[C@@H]2CCCN2C1=O` (some centres not stated) was run?
A: 20%

Q: With `CCN(CC)CCSc1c2ccc(Cl)cc2nc2ccc(OC)cc12` as the compound, how does the growth read?
A: 12.7%

Q: `Cc1cc2c(C(C)C)c(O)c(O)c(C=NCCCCC(=O)O)c2c(O)c1-c1c(C)cc2c(C(C)C)c(O)c(O)c(C=NCCCCC(=O)O)c2c1O` was tested. Which growth did it give?
A: 29.8%

Q: Which growth does the source give for `COc1ccc(Cn2cc(COc3cc(/C=C/C(=O)c4cc(OC)c(OC)c(OC)c4)ccc3OC)nn2)cc1` here?
A: 2.56% (active)

Q: How did the growth turn out when `Cc1ccc(C2=NN(c3ccc(S(=O)(=O)NC(=O)NCc4ccccc4)cc3)C(c3ccc(N(C)C)cc3)C2)c(C)c1` (configuration not stated) was run?
A: 42%

Q: For `c1ccc2c(c1)Oc1ccccc1C2C1c2ccccc2Oc2ccccc21`, which growth is on record?
A: 98.3%

Q: `COc1ccc(S(=O)(=O)Nc2cc(/C=C\c3cc(OC)c(OC)c(OC)c3)cc(OC)c2OC)cc1OC` was tested. Which growth did it give?
A: 9.18% (active)

Q: With `COC1=CC(c2ccc[nH]2)=N/C1=C\c1[nH]c(C)c(CCCn2cc(CCCCCCCCC[C@@H]3Cc4cc(O)ccc4C4CC[C@]5(C)[C@@H](O)CC[C@H]5C43)nn2)c1C` (some centres not stated) as the compound, how does the growth read?
A: 28.1%
